# Compound activity from PubChem BioAssay.
# The list is not random: actives were taken first. Their share in the collection is about 5%.
# Tb PYK inh = T. brucei pyruvate kinase inhibition. Q57TT1. TbPYK enzyme, Kinase-Glo Plus ATP luminescence, 45 min. Potency, µM (doses to about 76.8 µM), most hits filed as inhibitors. 410,000 tested, 0.12% active. AID 624173; further: nearly all actives have a fitted effect of over 50% in size
#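 T. brucei PYK with substrate was exposed to pin-transferred compounds across a concentration series, then started with 130 uM ADP (final). After 45 min at room temperature, Kinase-Glo Plus luminescence was read, normalized and curve-fitted.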
# VACV Venus inh = inhibitors of vaccinia virus (Venus reporter); Vaccinia virus Venus reporter expression, fluorescence; Potency, µM (series often up to 36.5 µM), most hits filed as inhibitors; 330,000 tested, 0.46% active; calls by dose curve; tested in A549 cells; further: nearly all actives have a fitted effect of over 30% in size
# Vaccinia mCherry = vaccinia inhibition (mCherry reporter); 310,000 tested, 0.63% active; AID 720579; Vaccinia virus mCherry reporter infection, fluorescence; Potency, µM (series often up to 36.5 µM), hits mostly inhibitors; calls by dose curve; tested in A549 cells; further: nearly all actives have a fitted effect of over 35% in size
# HCMV antiviral = human cytomegalovirus inhibition. HFF cells, HCMV-luciferase reporter, 72 h; stronger effect = lower value. activity change, negative = inhibition, % at 57.5 µM. 410,000 tested, 4.5% active. AID 1259415; in the data active means activity change below about -60%; inconclusive means no clear call, values can overlap the other calls; inactive means above about -39%
#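 Human foreskin fibroblasts infected with luciferase-reporter HCMV at MOI 1 PFU/cell, compounds at two doses. Luciferase measured 72 h post infection; normalized to buffer-only basal and Salinomycin (10uM) controls.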
# LmPK inh = LmPK (Leishmania mexicana) enzyme inhibition; Q27686; purified LmPK, Kinase-Glo ATP luminescence, 1 h; Potency, µM (titrated, usually from 57.5 µM), hits mostly inhibitors; 290,000 tested, 0.37% active; AID 1721
# Target sequence (Q27686 whole entry, looked up): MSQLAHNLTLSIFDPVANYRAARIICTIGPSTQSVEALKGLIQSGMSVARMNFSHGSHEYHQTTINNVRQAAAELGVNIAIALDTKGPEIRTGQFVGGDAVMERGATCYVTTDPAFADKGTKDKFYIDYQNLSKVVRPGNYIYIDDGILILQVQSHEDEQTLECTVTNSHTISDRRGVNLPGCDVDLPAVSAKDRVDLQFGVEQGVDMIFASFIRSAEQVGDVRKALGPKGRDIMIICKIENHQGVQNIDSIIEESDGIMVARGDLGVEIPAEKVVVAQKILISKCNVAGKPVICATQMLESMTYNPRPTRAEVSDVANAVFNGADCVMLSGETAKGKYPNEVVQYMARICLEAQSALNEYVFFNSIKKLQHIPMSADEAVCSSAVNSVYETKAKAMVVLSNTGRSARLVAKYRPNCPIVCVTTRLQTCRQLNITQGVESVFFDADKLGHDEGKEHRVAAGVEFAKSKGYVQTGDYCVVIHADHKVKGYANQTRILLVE
#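 qHTS format; LmPK 0.1 nM; substrates PEP 0.5 mM and ADP 0.1 mM. One-hour room-temperature incubation, then coupled luciferase luminescence; 0.5 nM enzyme wells mark activation.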
# Numbers stand for hits; - = inactive; ? = inconclusive; . = not tested or not shown; [ ] = remark or other dose. Unless noted, the call rests on the fitted dose curve; in most records, active means well fitted curve in the direction sought with a large enough effect; inconclusive means small, poorly fitted or top-dose-only effect, or another doubt; inactive means no such curve, though single readings can be large; an effect the other way counts as inactive or inconclusive.
SMILES,Tb PYK inh,VACV Venus inh,Vaccinia mCherry,HCMV antiviral,LmPK inh
CCc1cc(-c2[nH]ncc2-c2ccc(OC)cc2)c(O)cc1O,-,?,?,-98.5,-
CCOC(=O)c1c(-c2ccccc2)csc1NC(=O)CSc1nc(C)cc(C)n1,-,-,-,-82,-
C=CCOc1ccc(CNc2nccs2)cc1OC,-,-,.,-,-
COc1ccccc1C(=O)c1cc2ccc(O)cc2oc1=O,-,-,-,-61.5,-
Cc1ccc(C(O)c2cccnc2)o1 (stereo unspecified),-,-,-,-,-
COc1ccc(C2c3c(-c4ccccc4)n[nH]c3C(=O)N2c2ccc(C(=O)O)cc2)cc1 (stereo unspecified),-,.,.,-,-
Cc1nc2nc(-c3ccc(Cl)cc3)cn2nc1C,-,-,?,-,?
COc1ccc(NS(=O)(=O)c2ccc(N/N=C(\C)c3ccncc3)c([N+](=O)[O-])c2)cc1,-,?,?,-66.5,-
O=C(CN1CCOCC1)Nc1nc(-c2ccc3c(c2)CCN3S(=O)(=O)c2ccccc2)cs1,-,-,?,-88,-
O=C(Nc1cccc(-c2cccc(Cl)c2)c1)C1CCN(Cc2ccccn2)CC1,-,-,?,-74.3,-
CCOC(=O)N1CCC(NC(=O)c2cc(C(=O)Nc3ccc(OCC)cc3)ccc2CO)CC1,-,-,-,-67,-
O=C(O)c1cc2ncc(-c3[nH]ncc3[N+](=O)[O-])cn2n1,-,-,-,-,-
CN1C(=O)/C(=C/c2cn(CC(=O)N3CCCCC3)c3ccccc23)c2ccccc21,.,.,.,.,-
CC(=O)Nc1ccc(OCC(O)CN2CCN(S(=O)(=O)c3ccc(NC(C)=O)cc3)CC2)cc1 (stereo unspecified),-,.,.,-,-
Cc1cc(N2CCOCC2)c2c(N)c(Br)cc(C)c2n1,-,-,.,-82,-
O=C(NC1CCCC1)C1C(c2ccc(C(F)(F)F)cc2)=Nc2ccccc2N1C(=O)c1cccc(C(F)(F)F)c1 (stereo unspecified),.,-,-,-,.
CC1CCN(C(=O)Cn2c3ccccc3c3nc4n(c(=O)c32)CCCS4)CC1,-,-,-,-61,-
COc1ccc(S(=O)(=O)N2CCN(CC(O)COc3ccc(C#N)cc3)CC2)cc1OC (stereo unspecified),-,-,-,-,-
Cc1ccc(CS(=O)(=O)c2ncc(Cl)c(C(=O)Nc3nc4ccc(C)cc4s3)n2)cc1,-,?,?,-107,.
CCOc1cc(C(=O)NCC(c2ccc(N(C)C)cc2)N2CCOCC2)cc(OCC)c1OCC (stereo unspecified),-,-,-,-62,.
CC(Oc1ccc(Cl)cc1Cl)C(=O)N(C)c1ccccc1 (stereo unspecified),-,.,.,-67,-
Cc1ccc(C(=O)CSc2nc3ccccc3o2)cc1,-,-,-,-60.8,-
COc1cc(OC)c(-c2nn3c(-c4ccco4)nnc3s2)cc1OC,-,?,11µM,?,-
Cc1nn(CC(=O)NCc2ccc(N(C)C)cc2)c(=O)c2c(C)n(-c3ccc(Cl)cc3)nc12,-,?,-,-,.
O=C(NC(=S)NNC(=O)c1cccs1)c1ccco1,-,.,.,-,-
SMILES,Tb PYK inh,VACV Venus inh,Vaccinia mCherry,HCMV antiviral,LmPK inh
CC1N(C)c2cc(NC(=O)c3ccco3)c(P(=O)(Nc3ccc([N+](=O)[O-])cc3)N3CCOCC3)cc2C1(C)C (stereo unspecified),-,-,-,?,-
CC(=Nc1ccccc1)C1=C(O)C(Cc2ccccc2)NC1=O (stereo unspecified),-,?,-,-76.4,.
COc1ccc(Cn2c(=O)c3ccccc3n3c(-c4cccc(OC)c4OC)nnc23)cc1,-,-,?,-89,.
Cc1ncsc1CCOC(=O)c1ccc(N2CCOCC2)c([N+](=O)[O-])c1,-,.,.,-61,-
CCOC(=O)[C@]12Cc3c(cc(OC)c(OC)c3OC)[C@H]1N(CCC(=O)OC)C(=O)c1cc(OC)ccc12,-,-,-,-105,.
COc1cccc2cc(C(=O)NCc3ccco3)c(=Nc3ccc(C(=O)O)cc3)oc12,-,10µM,7.9µM,-78,-
COc1ccc(-c2[nH]ncc2-c2nc(C)cs2)c(O)c1,-,-,-,-,-
Cc1cc(N2CCN(c3cccc(C)c3C)CC2)n2nc(C)c(-c3ccc(Cl)cc3)c2n1,-,-,-,-,.
CCOP(=O)(CCP(=O)(OCC)OCC)OCC.C[CH2][Sn]([Cl])([Cl])[CH2]C,-,-,-,-101,.
Cc1c(CN(C)C(=O)c2sc3cc(Cl)ccc3c2Cl)cnn1C,-,?,?,-84.1,-
O=C1/C(=C\c2ccc(Cl)c(Cl)c2)CN(C(=O)CCN2CCOCC2)C/C1=C/c1ccc(Cl)c(Cl)c1,-,11µM,?,-102,.
CCOc1ccc(CC(=O)Nc2nccs2)cc1,-,-,-,-,-
COc1cc(Cl)ccc1OC1(C)CCN(Cc2c(F)cccc2F)C1 (stereo unspecified),-,-,-,-,.
COc1ccccc1-n1cnc2c(c1=O)c1nc3ccccc3nc1n2-c1ccc(C)cc1,-,.,.,-87.1,-
CS(=O)(=O)c1ccc(Nc2nc(C(N)c3ccccc3)cs2)cc1 (stereo unspecified),-,-,-,-,.
COc1ccccc1C(=O)Nc1onc2c1CCCC2,-,-,-,-,.
CN(C(=O)Nc1cccc(C(F)(F)F)c1)C1CCCCC1,-,-[7.34 µM],-[7.34 µM],-62.7,-
Cc1ccc(Cn2c(=N)n(CC(=O)c3ccc([N+](=O)[O-])cc3)c3ccccc32)cc1,-,-,-,-92,-
CCN1[C@@H]2c3cccc(=O)n3C[C@H]1[C@H](CO)[C@H]2C(=O)OC,.,.,.,-,.
COc1ccc(C=C2c3ccccc3C(=O)c3ccccc32)c(OC)c1,.,.,.,-88,-
CN(C)S(=O)(=O)c1ccc(C(=O)Nc2ccc(S(=O)(=O)NC3=NCCCCC3)cc2)cc1,-,-,-,-,-
CCc1ccccc1NC(=O)CCN1C(=O)C2C3CCC(C3)C2C1=O (stereo unspecified),-,-,-,-,-
COc1ccc(OC)c(NC(=O)c2cc3cc4ccc(C)cc4nc3s2)c1,-,-,-,-,.
O=C(Nc1ccc2oc(=O)ccc2c1)c1ccc(-c2ccc(Cl)cc2)o1,-,-,-,-,-
Cc1cc(C(=O)OCCO)c(C#N)c(N)n1,-,-,.,-,-
Cc1ccnc(NC(=O)CCCc2ccccc2)c1,-,-,-,-,-
CCC(=O)Nc1ccc(Cl)c(NC(=O)c2cccc(OC)c2)c1,-,-,-,-88,-
